# Results reported in PubChem BioAssay (NCI).
# This is part of a sample that, as a whole, favours compounds with a hit. Of some 79,000 tested, about 15% had one in any assay. Values without a mark were called inactive. The source made the active and inactive calls. No stated cut-off is given here; in the data, active means growth inhibition above about 70%; inactive means the rest.
# Tests used:
# [1] = NCI Yeast Anticancer Drug Screen. Data for the rad52 strain (AID 147);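 further: 0% = growth of vehicle-treated control cultures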; conditions: S. cerevisiae rad52 mutant growth inhibition, stronger effect = higher value
# Summary of the method: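 DNA repair-defective yeast; compound exposure; growth scored against vehicle controls.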
# [2] = NCI Yeast Anticancer Drug Screen. Data for the rad50EPP+ strain (AID 151);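 further: 0% = growth of vehicle-treated control cultures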; conditions: S. cerevisiae rad50 mutant strain, stronger effect = higher value
# Summary of the method: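 rad50EPP+ yeast treated with test compounds. Readout: growth vs vehicle control.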
# [3] = NCI Yeast Anticancer Drug Screen. Data for the mgt1 strain (AID 153); conditions: S. cerevisiae mgt1 mutant growth inhibition, stronger effect = higher value
# Summary of the method: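 Growth inhibition relative to vehicle controls was scored for the mgt1 yeast strain after compound exposure.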
# [4] = NCI Yeast Anticancer Drug Screen. Data for the rad50 strain (AID 155);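 further: 0% = growth of vehicle-only cultures of the same strain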; conditions: S. cerevisiae rad50 strain growth inhibition, stronger effect = higher value
# Summary of the method: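 Inhibition values express reduced yeast growth in compound-treated cultures relative to vehicle-treated controls.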
# [5] = NCI Yeast Anticancer Drug Screen. Data for the mec2-1 strain (AID 157); conditions: S. cerevisiae mec2-1 strain, stronger effect = higher value
# Summary of the method: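 Growth inhibition is read against vehicle-treated controls after compound exposure of the mec2-1 yeast strain, which is defective in DNA damage repair or cell cycle control.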
# [6] = NCI Yeast Anticancer Drug Screen. Data for the rad14 strain (AID 159);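 further: 0% = growth of vehicle-treated control cultures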; conditions: S. cerevisiae rad14 strain growth inhibition, stronger effect = higher value
# Summary of the method: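 A mutant yeast strain defective in DNA damage repair is treated with compound; inhibition of its growth is scored against untreated, vehicle-exposed cultures.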
# [7] = NCI Yeast Anticancer Drug Screen. Data for the sgs1 mgt1 strain (AID 161);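 further: 0% = growth of cultures given vehicle only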; conditions: S. cerevisiae sgs1 mgt1 strain, stronger effect = higher value
# Summary of the method: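 Percent growth inhibition was derived by comparing compound-exposed mutant yeast with vehicle-exposed cultures. The strain carries alterations in DNA damage repair.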
# [8] = NCI Yeast Anticancer Drug Screen. Data for the CLN2oe strain (AID 163);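 further: 0% = growth of vehicle-only control cultures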; conditions: S. cerevisiae CLN2oe strain, stronger effect = higher value
# Summary of the method: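 Compound-treated yeast; growth vs vehicle ctrl = % inhibition. Genetically altered strain (cell-cycle control).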
# [9] = NCI Yeast Anticancer Drug Screen. Data for the cln2 rad14 strain (AID 165);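 further: 0% = growth equal to vehicle treated cultures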; conditions: S. cerevisiae cln2 rad14 strain, stronger effect = higher value
# Summary of the method: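 Growth inhibition, relative to vehicle-treated controls, is the read-out. The test organism is a yeast strain with defined genetic alterations, cln2 rad14.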
# [10] = NCI Yeast Anticancer Drug Screen. Data for the bub3 strain (AID 167); conditions: S. cerevisiae bub3 mutant strain, stronger effect = higher value
# Summary of the method: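 Steps: expose the mutant yeast strain to compound; grow alongside vehicle-treated cultures; measure growth; express inhibition against the vehicle cultures.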
# [11] = NCI Yeast Anticancer Drug Screen. Data for the wt2 strain (AID 169);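 further: 0% = growth of vehicle-treated yeast cultures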; conditions: S. cerevisiae wt2 strain growth inhibition, stronger effect = higher value
# Summary of the method: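 Compound exposure of yeast; growth compared with vehicle controls; inhibition reported.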
# [12] = NCI Yeast Anticancer Drug Screen. Data for the sgs1 strain (AID 173);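 further: 0% = growth of vehicle-only control cultures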; conditions: S. cerevisiae sgs1 mutant, stronger effect = higher value
# Summary of the method: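 Compounds applied to genetically altered yeast; growth compared with vehicle-treated cultures to give % inhibition.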
# [13] = NCI Yeast Anticancer Drug Screen. Data for the mlh1 rad18 strain (AID 175); conditions: S. cerevisiae mlh1 rad18 strain growth inhibition, stronger effect = higher value
# Summary of the method: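 Cells of a genetically altered yeast strain, deficient in DNA damage repair, were treated with compound. Their growth was then compared with that of vehicle-treated cultures to give inhibition.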
# [14] = NCI Yeast Anticancer Drug Screen. Data for the rad18 strain (AID 177); conditions: S. cerevisiae rad18 mutant growth inhibition, stronger effect = higher value
# Summary of the method: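 Compounds are applied to a repair-deficient yeast strain, and growth is compared with that of vehicle-treated cultures to give percent inhibition.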
# [15] = NCI Yeast Anticancer Drug Screen. Data for the wt1 strain (AID 149);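 further: 0% = growth of vehicle-treated wt1 cultures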; conditions: S. cerevisiae wt1 strain (SPY 50644) growth inhibition, stronger effect = higher value
# Summary of the method: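 Compounds are added to wt1 yeast cultures. Growth is then measured. Inhibition is expressed relative to vehicle-treated controls.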
# [16] = NCI Yeast Anticancer Drug Screen. Data for the mlh1 strain (AID 171);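 further: 0% = growth of vehicle-treated control cultures of the same strain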; conditions: S. cerevisiae mlh1 strain growth inhibition, stronger effect = higher value
# Summary of the method: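 Compounds are applied to a genetically altered yeast strain, and its growth is compared with that of vehicle-treated cultures to give percent inhibition.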
# [17] = at 5.0 µM (retest, dose inferred, filed as 0.5)
# [18] = at 50.0 µM (retest, dose inferred, filed as 5.0)
smiles,measurement,setting,value
Cc1cccc(/C=N/NC(=S)NC2CCCCC2)n1,growth inhibition,[1]; at 1.2 µM,-8%
same,growth inhibition,[1]; at 3.7 µM,-9%
same,growth inhibition,[1]; at 11.0 µM,-8%
same,growth inhibition,[1]; at 33.0 µM,9%
same,growth inhibition,[1]; at 100.0 µM,6%
same,growth inhibition,[2]; at 1.2 µM,-8%
same,growth inhibition,[2]; at 3.7 µM,-8%
same,growth inhibition,[2]; at 11.0 µM,-13%
same,growth inhibition,[2]; at 33.0 µM,-13%
same,growth inhibition,[2]; at 100.0 µM,-12%
same,growth inhibition,[3]; at 1.2 µM,-5%
same,growth inhibition,[3]; at 3.7 µM,-8%
same,growth inhibition,[3]; at 11.0 µM,19%
same,growth inhibition,[3]; at 33.0 µM,20%
same,growth inhibition,[3]; at 100.0 µM,21%
same,growth inhibition,[4]; at 1.2 µM,-7%
same,growth inhibition,[4]; at 3.7 µM,-9%
same,growth inhibition,[4]; [17],-32%
same,growth inhibition,[4]; at 11.0 µM,-33%
same,growth inhibition,[4]; at 33.0 µM,13%
same,growth inhibition,[4]; [18],77% (active)
same,growth inhibition,[4]; at 50.0 µM,39.5%
same,growth inhibition,[4]; at 100.0 µM,7%
same,growth inhibition,[5]; at 1.2 µM,1%
same,growth inhibition,[5]; at 3.7 µM,-6%
same,growth inhibition,[5]; [17],-23%
same,growth inhibition,[5]; at 11.0 µM,-5%
same,growth inhibition,[5]; at 33.0 µM,11%
same,growth inhibition,[5]; [18],64%
same,growth inhibition,[5]; at 50.0 µM,54.8%
same,growth inhibition,[5]; at 100.0 µM,8%
same,growth inhibition,[6]; at 1.2 µM,-7%
same,growth inhibition,[6]; at 3.7 µM,-15%
same,growth inhibition,[6]; at 11.0 µM,-11%
same,growth inhibition,[6]; at 33.0 µM,28%
same,growth inhibition,[6]; at 100.0 µM,26%
same,growth inhibition,[7]; [17],-25%
same,growth inhibition,[7]; [18],51%
same,growth inhibition,[7]; at 50.0 µM,70.8% (active)
same,growth inhibition,[8]; at 1.2 µM,-14%
same,growth inhibition,[8]; at 3.7 µM,-17%
same,growth inhibition,[8]; at 11.0 µM,-23%
same,growth inhibition,[8]; at 33.0 µM,18%
same,growth inhibition,[8]; at 100.0 µM,12%
same,growth inhibition,[9]; [17],-24%
same,growth inhibition,[9]; [18],20%
same,growth inhibition,[9]; at 50.0 µM,40.6%
same,growth inhibition,[10]; at 1.2 µM,-6%
same,growth inhibition,[10]; at 3.7 µM,-3%
same,growth inhibition,[10]; [17],-30%
same,growth inhibition,[10]; at 11.0 µM,16%
same,growth inhibition,[10]; at 33.0 µM,32%
same,growth inhibition,[10]; [18],79% (active)
same,growth inhibition,[10]; at 50.0 µM,72.7% (active)
same,growth inhibition,[10]; at 100.0 µM,20%
same,growth inhibition,[11]; at 1.2 µM,-4%
same,growth inhibition,[11]; at 3.7 µM,-4%
same,growth inhibition,[11]; at 11.0 µM,1%
same,growth inhibition,[11]; at 33.0 µM,26%
same,growth inhibition,[11]; at 100.0 µM,18%
same,growth inhibition,[12]; at 1.2 µM,-3%
same,growth inhibition,[12]; at 3.7 µM,-2%
same,growth inhibition,[12]; at 11.0 µM,9%
same,growth inhibition,[12]; at 33.0 µM,40%
same,growth inhibition,[12]; at 100.0 µM,29%
same,growth inhibition,[13]; [17],-19%
same,growth inhibition,[13]; [18],55%
same,growth inhibition,[13]; at 50.0 µM,62.5%
same,growth inhibition,[14]; at 1.2 µM,-5%
same,growth inhibition,[14]; at 3.7 µM,-4%
same,growth inhibition,[14]; at 11.0 µM,3%
same,growth inhibition,[14]; at 33.0 µM,20%
same,growth inhibition,[14]; at 100.0 µM,19%
CCCCS(=O)(=O)Nc1ccc(Nc2c3ccccc3nc3ccccc23)c(OC)c1,growth inhibition,[15]; at 1.2 µM,-38%
same,growth inhibition,[15]; at 3.7 µM,-34%
same,growth inhibition,[15]; at 11.0 µM,-36%
same,growth inhibition,[15]; at 33.0 µM,44%
same,growth inhibition,[15]; at 100.0 µM,96% (active)
same,growth inhibition,[2]; at 1.2 µM,-20%
same,growth inhibition,[2]; at 3.7 µM,-11%
same,growth inhibition,[2]; at 11.0 µM,10%
same,growth inhibition,[2]; at 33.0 µM,53%
same,growth inhibition,[2]; at 100.0 µM,81% (active)
same,growth inhibition,[3]; at 1.2 µM,-49%
same,growth inhibition,[3]; at 3.7 µM,-46%
same,growth inhibition,[3]; at 11.0 µM,-33%
same,growth inhibition,[3]; at 33.0 µM,64%
same,growth inhibition,[3]; at 100.0 µM,96% (active)
same,growth inhibition,[4]; at 1.2 µM,39%
same,growth inhibition,[4]; at 3.7 µM,78% (active)
same,growth inhibition,[4]; [17],86% (active)
same,growth inhibition,[4]; at 11.0 µM,89% (active)
same,growth inhibition,[4]; at 33.0 µM,94% (active)
same,growth inhibition,[4]; [18],98% (active)
same,growth inhibition,[4]; at 50.0 µM,45%
same,growth inhibition,[4]; at 100.0 µM,96% (active)
same,growth inhibition,[5]; at 1.2 µM,-29%
same,growth inhibition,[5]; at 3.7 µM,-9%
same,growth inhibition,[5]; [17],15%
same,growth inhibition,[5]; at 11.0 µM,37%
same,growth inhibition,[5]; at 33.0 µM,91% (active)
same,growth inhibition,[5]; [18],98% (active)
same,growth inhibition,[5]; at 50.0 µM,47.5%
same,growth inhibition,[5]; at 100.0 µM,98% (active)
same,growth inhibition,[6]; at 1.2 µM,-31%
same,growth inhibition,[6]; at 3.7 µM,-25%
same,growth inhibition,[6]; at 11.0 µM,-9%
same,growth inhibition,[6]; at 33.0 µM,79% (active)
same,growth inhibition,[6]; at 100.0 µM,96% (active)
same,growth inhibition,[7]; [17],44%
same,growth inhibition,[7]; [18],99% (active)
same,growth inhibition,[7]; at 50.0 µM,84% (active)
same,growth inhibition,[8]; at 1.2 µM,10%
same,growth inhibition,[8]; at 3.7 µM,3%
same,growth inhibition,[8]; at 11.0 µM,6%
same,growth inhibition,[8]; at 33.0 µM,72% (active)
same,growth inhibition,[8]; at 100.0 µM,91% (active)
same,growth inhibition,[9]; [17],25%
same,growth inhibition,[9]; [18],95% (active)
same,growth inhibition,[9]; at 50.0 µM,77% (active)
same,growth inhibition,[10]; at 1.2 µM,-53%
same,growth inhibition,[10]; at 3.7 µM,-63%
same,growth inhibition,[10]; [17],43%
same,growth inhibition,[10]; at 11.0 µM,-35%
same,growth inhibition,[10]; at 33.0 µM,60%
same,growth inhibition,[10]; [18],96% (active)
same,growth inhibition,[10]; at 50.0 µM,76.9% (active)
same,growth inhibition,[10]; at 100.0 µM,96% (active)
same,growth inhibition,[11]; at 1.2 µM,-13%
same,growth inhibition,[11]; at 3.7 µM,-22%
same,growth inhibition,[11]; at 11.0 µM,-13%
same,growth inhibition,[11]; at 33.0 µM,41%
same,growth inhibition,[11]; at 100.0 µM,93% (active)
same,growth inhibition,[16]; at 1.2 µM,-58%
same,growth inhibition,[16]; at 3.7 µM,-43%
same,growth inhibition,[16]; at 11.0 µM,-29%
same,growth inhibition,[16]; at 33.0 µM,73% (active)
same,growth inhibition,[16]; at 100.0 µM,97% (active)
same,growth inhibition,[12]; at 1.2 µM,1%
same,growth inhibition,[12]; at 3.7 µM,3%
same,growth inhibition,[12]; at 11.0 µM,20%
same,growth inhibition,[12]; at 33.0 µM,79% (active)
same,growth inhibition,[12]; at 100.0 µM,97% (active)
same,growth inhibition,[13]; [17],78% (active)
same,growth inhibition,[13]; [18],97% (active)
same,growth inhibition,[13]; at 50.0 µM,84% (active)
same,growth inhibition,[14]; at 1.2 µM,-14%
same,growth inhibition,[14]; at 3.7 µM,-15%
same,growth inhibition,[14]; at 11.0 µM,0%
same,growth inhibition,[14]; at 33.0 µM,78% (active)
same,growth inhibition,[14]; at 100.0 µM,96% (active)
